Source: PubChem (National Center for Advancing Translational Sciences (NCATS))
IMPase inh: membrane-permeable compound that blocks inositol monophosphatase. 120,000 tested, under 10 active. inhibition (IP1 accumulation), % at 46.1 µM. AID 901. CHO-M1 cells, IP1 accumulation, HTRF TR-FRET ratio; active = well fitted curve in the direction sought with a large enough effect in the signal ratio, not every such curve was filed as active; inconclusive = small, poorly fitted or top-dose-only effect, or a change in a side signal; inactive = no such curve, though single readings can be large or run the other way; the % refers to the signal ratio;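 note: cells stimulated with carbachol in lithium chloride buffer; plate controls were DMSO basal wells for no effect and reference inhibitor wells for full effect; higher means more IMPase inhibition seen as more IP1 and lower FRET ratio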
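In this qHTS, compounds (final up to 46 uM) act on CHO-M1 cells that are then activated through the M1 receptor with carbachol, in pH 7.4 buffer containing 50 mM LiCl, for 30 min. IP1 accumulation is quantified by the IP-One immunoassay.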
HPGD block: inhibitors of human 15-hydroxyprostaglandin dehydrogenase (HPGD). P15428. purified HPGD, NADH fluorescence kinetic, PGE2 substrate. Potency, µM, inactives show top-dose activity change, negative = inhibition, usual class: inhibitors. actives 4.3% (n = 150,000); note: potency is the fitted concentration of half-maximal effect
Target sequence (P15428 whole entry, looked up): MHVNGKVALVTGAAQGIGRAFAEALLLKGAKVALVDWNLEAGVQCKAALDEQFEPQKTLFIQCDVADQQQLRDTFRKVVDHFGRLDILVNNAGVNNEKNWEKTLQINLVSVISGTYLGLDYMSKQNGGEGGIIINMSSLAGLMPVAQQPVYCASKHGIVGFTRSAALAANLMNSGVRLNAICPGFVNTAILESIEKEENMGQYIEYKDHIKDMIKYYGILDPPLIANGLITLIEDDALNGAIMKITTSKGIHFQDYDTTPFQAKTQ
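20 nM HPGD preincubated 15 min at room temperature with compound in 50 mM Tris-HCl pH 8, 0.01% Tween 20. Started with 1 mM NAD+ and 30 uM prostaglandin E2; NADH fluorescence (360/450 nm) read 5 times over 30-s intervals, last minus first.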
IMPase Li inh: cell-permeable IMPase inhibitors with lithium potentiation. Potency, µM (titrated, usually from 59.4 µM), for the others: top-dose activity, negative = IMPase inhibition, most hits filed as inhibitors. CHO-M1 cells, IP1 TR-FRET (IP-One), carbachol + lithium. AID 1457. actives 0.35% (n = 210,000); active = well fitted inhibition curve with a large enough effect; inconclusive = small, poorly fitted or top-dose-only effect; inactive = no such curve, though single readings can be large or run the other way;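 note: IP1 builds up when IMPase is blocked and the TR-FRET signal falls; potency is the fitted concentration of half-maximal effect; plate controls were basal vehicle for no effect and high inhibitor control for full effect; nearly all actives have a fitted effect of over 50% in size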
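CHO cells stably expressing M1 receptor (2000/well, cultured 16–30 h) treated 30 min at 37C with compound plus low lithium. Cytosolic IP1 by TR-FRET (665/620 ratio and 620 channel) after 10 min lysis; AC50 by Hill fit.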
ALDH1A1 inh: ALDH1A1 (human) enzyme inhibition | P00352 | Purified ALDH1A1, NADH fluorescence, propionaldehyde substrate | Potency, µM (top dose mostly 75.3 µM), inactives show at the highest dose activity, negative = inhibition, actives largely listed as inhibitors | actives 7.3% (n = 220,000) | AID 1030;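 note: potency is the fitted concentration of half-maximal effect; plate controls were no enzyme wells and a reference inhibitor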
Target sequence (P00352 whole entry, looked up): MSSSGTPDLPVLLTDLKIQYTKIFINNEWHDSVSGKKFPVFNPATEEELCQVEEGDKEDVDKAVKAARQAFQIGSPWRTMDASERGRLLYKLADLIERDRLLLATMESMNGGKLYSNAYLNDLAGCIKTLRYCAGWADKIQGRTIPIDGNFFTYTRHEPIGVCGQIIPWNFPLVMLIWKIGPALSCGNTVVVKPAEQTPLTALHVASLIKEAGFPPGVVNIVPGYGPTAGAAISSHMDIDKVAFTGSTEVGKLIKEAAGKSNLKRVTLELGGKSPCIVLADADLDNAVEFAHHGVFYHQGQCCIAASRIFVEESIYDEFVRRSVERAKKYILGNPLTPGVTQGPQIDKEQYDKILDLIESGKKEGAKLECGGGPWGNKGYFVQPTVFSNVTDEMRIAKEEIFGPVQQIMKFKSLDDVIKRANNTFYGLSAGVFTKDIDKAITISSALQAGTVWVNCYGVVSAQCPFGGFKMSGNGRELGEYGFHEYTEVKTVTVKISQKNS
PNC assembly inh: inhibitors of perinucleolar compartment assembly | PC3M PTB-GFP, PNC prevalence imaging, 16 h; stronger effect = lower value | actives 3.1% (n = 140,000) | activity change (PNC), negative = inhibition, % at 10 µM | AID 2417;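 active = readout at or below -70, meaning at least 70% loss of cells showing the perinucleolar compartment, a nuclear body marking cancer cells; inconclusive = readout between -30 and a set limit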;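 note: plate controls were DMSO wells for no effect and camptothecin positive control wells for full effect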
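Read-out is percentage of cells bearing a perinucleolar compartment, from automated 20x imaging of fixed, Hoechst-stained PC3M PTB-GFP cells. Cells were seeded 4 h, then exposed 16 h to compound (23 nl of library stock) in duplicate plates.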
The depositor's hits bear a star; ? = inconclusive; / = not tested or not shown; ! = repeats disagree; [ ] = dose if it differs, or a comment. In the library only some 11% were active in any assay of this set; here they are far more common. Unless noted, calls come from the whole dose curve; as a rule, active = well fitted inhibition curve with a large enough effect (not every such curve was filed as active); inconclusive = small, poorly fitted or top-dose-only effect, or another doubt; inactive = no such curve, though single readings can be large or run the other way. Unless noted, % is set by controls: 0 for no effect and ±100 for the full control effect.

SMILES	IMPase inh	HPGD block	IMPase Li inh	ALDH1A1 inh	PNC assembly inh
COc1ccc(C)cc1Nc1cc(C)nc2ncnn12	/	5µM*	4%	1%	?
COc1cccc(Cn2c(Oc3ccccc3)nc3c2c(=O)n(C)c(=O)n3C)c1	1	-22%	25%[38.3 µM]	0.25µM*	?
CC[C@](N)(CCC(=O)O)C(=O)O	-8	-4%	-6%	-8%	/
CCN1CCc2c(sc(NC(=S)NC(=O)c3ccc(Cl)cc3)c2C(N)=O)C1	/	/	/	10µM*	/
Cn1c(=O)cc(OCC(=O)NCc2cccs2)c2ccccc21	/	/	8%	-5%	/
OCCSc1nnc(Nc2ccccc2)s1	-3	-24%	-1%[38.3 µM]	?	-17
C[C@H]1CN(S(=O)(=O)c2cccc3cnccc23)CCN1	-5	/	/	/	/
C=C1C(=O)O[C@@H]2[C@H]3O[C@]3(C)CC/C=C(\C)CC[C@@H]12	/	/	19%	13µM*	/
CCCCCC/C(C)=C1/SC(=S)NC1=O	3	13µM*	2%[38.3 µM]	?	74
Cc1noc(NS(=O)(=O)c2ccc(N/C=C\C(=O)c3cccc4ccccc34)cc2)c1C	/	/	12%	4µM*	/
Cc1cccc(NC(=O)CC2SC(=O)N(c3ccccc3)C2=O)c1 (centres undefined)	1	-15%	31%[38.3 µM]	10µM*	11
COc1ccc(-n2c(=O)c3c4c(sc3n(Cc3cccc(F)c3)c2=O)CN(C(C)=O)CC4)c(OC)c1	/	/	0%	10%	/
Cc1cc(=O)oc(C)c1C(=O)OCC(=O)c1ccc(Br)cc1	3	-27%	17%	?	-90*
O=C(CN1CCN(c2ccccc2F)CC1)Nc1ccccc1F	-8	3%	-5%[38.3 µM]	20µM*	16
O=C(Nc1nc2n(n1)C(c1ccccc1)C=C(c1ccccc1)N2)c1ccccc1 (centres undefined)	-2	/	/	/	/
CC(C)NC(=O)CN1C(=O)c2ccccc2S1(=O)=O	/	/	4%	-3%	/
CCC1(C)Cc2nc3sc(C(=O)O)c(N)c3cc2CO1 (centres undefined)	-6	-18%	5%	22µM*	-4
COc1ccc(-c2cc(C(F)(F)F)c(C#N)c(SCC(=O)Nc3ccccc3F)n2)cc1	-18	/	/	/	/
CCCN1Cc2cccc(C(=O)NC(CC(=O)OCC)c3ccc(C)cc3)c2C1=O (centres undefined)	/	/	7%	13µM*	/
COC(=O)[C@@H](NC(=O)O[C@@H]1C(=O)c2ccc(OC)cc2O[C@H]1c1ccc2c(c1)OCO2)C(C)C	/	-9%	8%	6%	/
Cc1onc(-c2ccccc2Cl)c1C(=O)NC1C(=O)N2C1SC(C)(C)C2C(=O)O (centres undefined)	/	?	-2%	-12%	/
c1cncc(-c2nn3c(Cn4nnc5ccccc54)nnc3s2)c1	-1	13µM*	7%[38.3 µM]	7.1µM*	14
CN(Cc1nc(-c2ccccn2)no1)S(=O)(=O)c1ccc(Br)cc1	4	22µM*	14%[38.3 µM]	?	21
O=C(/C=C/c1ccc(N2CCCCC2)c([N+](=O)[O-])c1)c1ccc(S(=O)(=O)N2CCCC2)cc1	/	-9%	3%	4.5µM*	31
COC(=O)N[C@@H](c1cccc(C)c1)C(C(C)=O)C(=O)OC (some centres undefined)	/	-11%	13%	15%	/
SMILES	IMPase inh	HPGD block	IMPase Li inh	ALDH1A1 inh	PNC assembly inh
CCc1cc2ccc(OC)cc2nc1SCC(=O)NNC(=O)c1ccco1	/	/	0%	6.3µM*	/
COc1ccc(CN(C(=O)c2ccc(OCC(C)C)cc2)C2CCS(=O)(=O)C2)cc1 (centres undefined)	15	/	/	/	/
COc1ccc(NC(=O)/C=C/c2cccc(F)c2)cn1	/	-4%	1%	-3%	?
COc1cc(OC)c(NC(=O)Nc2c(C)n(C)n(-c3ccccc3)c2=O)cc1Cl	13	/	/	/	/
COc1ccc2c(CC(=O)Nc3ccccc3OC)coc2c1	/	/	13%	?	/
CCc1ccc(NC(=O)C(=O)NCC2CCCO2)cc1 (centres undefined)	/	/	-4%	3%	/
CN(C)c1ccc(NC(=O)/C=C/c2c(Cl)cccc2Cl)cc1	-4	-8%	-1%	?	-93*
CCC(C)OC(=O)c1cc(C)nc2c(Br)cc(Br)cc12 (centres undefined)	-21	-7%	?	-1%	-100*
COc1ccc(NC(=O)N2CC[C@@]3(CCCN(C(C)=O)C3)C2)cc1	/	-8%	28%	?	/
Cc1ccc(-n2c(SCn3nnc4ccccc4c3=O)nnc2-c2cccnc2)c(C)c1	5	-21%	11%[38.3 µM]	22µM*	6
Cc1cccc(C)c1Nc1oc(-c2ccccc2)nc1-c1ccccc1F	/	-1%	9%	?	/
CN(C)S(=O)(=O)c1ccc(C(=O)OCC(=O)NCc2ccco2)cc1	/	/	14%	15µM*	/
CCN(CC)C(=O)CSc1nc2ccc(NC(=O)CSc3nnc(N)s3)cc2s1	4	14µM*	11%[38.3 µM]	?	-100*
Cc1cnnn1-c1ccc(C(=O)CCl)cc1	-20	?	2%[38.3 µM]	0.89µM*	50
CC(C)NC(=O)c1onc(CSc2ccc(C(C)C)cc2)c1C(=O)O	-1	22µM*	-3%[38.3 µM]	?	54
CCOC(=O)C1(CCOc2ccccc2)CCN(Cc2cnc(C)s2)CC1	/	/	17%	16µM*	/
Cc1[nH]ccc(=O)c1OCc1ccccc1	-1[1.84 µM]	-15%	11%[38.3 µM]	10%	-111*
CC1CCCN(S(=O)(=O)c2ccc(NC(=O)CN3CCN(C)CC3)cc2)C1 (centres undefined)	12	-7%	16%[38.3 µM]	?	15
CCOc1ccc(/C=C/C(=O)NCCc2ccc(OC)c(OC)c2)cc1	/	-5%	12%	2%	?
Cc1c(Cl)c(=O)oc2cc(OCC(=O)NCc3cccs3)ccc12	/	?	-14%	?	-108*
CCCN(CC1CC1)C(=O)CSc1nnc(-c2ccco2)n1N	/	/	-7%	32µM*	/
Cc1noc(C)c1C(=O)N1CCC2(CCCN(c3ncccn3)C2)CC1	/	-17%	0%	-3%	/
CCn1c(SCC(=O)N2CCCCC2C)nc2ccsc2c1=O (centres undefined)	4	?	-12%[38.3 µM]	7.9µM*	?
CCCCC(NC(C)=O)c1nc2ccccc2n1CCCC (centres undefined)	-4	-9%	11%[38.3 µM]	7%	-7
Cc1ccc(-n2nnnc2-c2cnn(-c3cccc(F)c3)c2C(F)(F)F)cc1	21	-3%	12%	?	-5
O=C(NC(=S)Nc1nc2c(s1)CCCC2)c1ccc(C(=O)c2ccccc2)cc1	/	-23%	-6%	3.5µM*	-124*
O=C1CNC(=O)/C1=C/c1ccccc1	/	14µM*	-1%	-2%	?
